The text below walks through data of PubChem BioAssay (EPA / NIEHS).

Structures are written as SMILES. Active and inactive are the calls of the source. Rule for the calls: active = hit-call score of the fitted dose curve at least 0.9, where 1 is the maximum; inactive = score below 0.9.

Holding throughout (conditions): mRNA level, 48 h; actives raise or lower the signal
Read-out in test [1]: ATP-citrate lyase (ACLY), ACLY (gene 47)
Kind of test: LTEA_HepaRG_ACLY: Life Technologies and Expression Analysis (LTEA) Assay for ATP-citrate lyase (ACLY) using HepaRG (AID 2283466). The gist of the method:
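HepaRG, 48 h exposure, 8-pt half-log dilutions (top 100 uM), 0.5% DMSO. Readout: ACLY mRNA, TaqMan qRT-PCR, housekeeping-normalized (ACTB/GAPDH/POLR2A). Bidirectional curve fit vs DMSO.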

Read-out in test [2]: Peroxisomal acyl-coenzyme A oxidase 1 (ACOX1) gene, ACOX1 (gene 51)
Kind of test: LTEA_HepaRG_ACOX1: Life Technologies and Expression Analysis (LTEA) Assay for Peroxisomal acyl-coenzyme A oxidase 1 (ACOX1) gene using HepaRG (AID 2283467). The gist of the method: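 Measured by qRT-PCR against three housekeeping genes: ACOX1 transcript change in human HepaRG cells after 48 h dosing. Concentrations ran up to 100 uM in half-log steps. Curves were fitted bidirectionally relative to 0.5% DMSO.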

Read-out in test [3]: Alkaline Phosphatase, Placental (ALPP) gene, ALPP (gene 250)
Kind of test: LTEA_HepaRG_ALPP: Life Technologies and Expression Analysis (LTEA) Assay for Alkaline Phosphatase, Placental (ALPP) gene using HepaRG (AID 2283468).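 For AC50: differentiated human HepaRG liver cells in serum-free induction medium.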 In outline:
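qRT-PCR readout of ALPP mRNA (Fluidigm TaqMan), normalized to ACTB/GAPDH/POLR2A, after 48 h chemical exposure of HepaRG cells; 8-point half-log series, top 100 uM, 0.5% DMSO vehicle. Bidirectional curve fit versus DMSO baseline.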

Read-out in test [4]: adenosine kinase (ADK) gene, ADK (gene 132)
Kind of test: LTEA_HepaRG_ADK: Life Technologies and Expression Analysis (LTEA) Assay for adenosine kinase (ADK) gene using HepaRG (AID 2283471). In outline: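 Differentiated HepaRG cells dosed 48 h in serum-free induction medium, 0.5% DMSO vehicle, eight half-log concentrations from 100 uM, in duplicate. ADK mRNA by TaqMan qRT-PCR normalised to ACTB, GAPDH, POLR2A; bidirectional fit versus DMSO.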

Read-out in test [5]: Alpha-fetoprotein (AFP) gene, AFP (gene 174)
Kind of test: LTEA_HepaRG_AFP: Life Technologies and Expression Analysis (LTEA) Assay for Alpha-fetoprotein (AFP) gene using HepaRG (AID 2283472). In outline: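 Human HepaRG cells plated 48 h, then switched to serum-free induction medium and exposed in duplicate for 48 h to 8-point half-log series from 100 uM in 0.5% DMSO. AFP mRNA by qRT-PCR, normalized to ACTB, GAPDH, POLR2A; bidirectional fit versus DMSO.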

Read-out in the next test: BCL2L11 (gene 10018)
Kind of test: LTEA_HepaRG_BCL2L11: Life Technologies and Expression Analysis (LTEA) Assay for Bcl-2 (BCL2L11) gene using HepaRG (AID 2283473). In outline: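 HepaRG, 48 h exposure, 8-pt half-log series from 100 uM in 0.5% DMSO, duplicates; qRT-PCR (Fluidigm TaqMan) for BCL2L11, housekeeping-normalized; bidirectional curve fit relative to DMSO baseline.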

Read-out in test [6]: Apolipoprotein A-V (APOA5) gene, APOA5 (gene 116519)
Briefly: LTEA_HepaRG_APOA5: Life Technologies and Expression Analysis (LTEA) Assay for Apolipoprotein A-V (APOA5) gene using HepaRG (AID 2283474). In outline: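 HepaRG, 48 h chemical exposure in serum-free induction medium, 8-pt half-log series (top 100 uM), 0.5% DMSO vehicle, duplicates. Readout: APOA5 mRNA by qRT-PCR, housekeeping-normalized; bidirectional fit vs DMSO baseline.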

Read-out in test [7]: Apoptosis regulator Bcl-2 (Homo sapiens) (UniProt P10415)
Kind of test: LTEA_HepaRG_BCL2: Life Technologies and Expression Analysis (LTEA) Assay for Bcl-2 gene using HepaRG (AID 2283475). The gist of the method: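 Differentiated HepaRG cells in serum-free induction medium were exposed for 48 h to eight half-log concentrations up to 100 uM in 0.5% DMSO, in duplicate. BCL2 mRNA was quantified by TaqMan qRT-PCR normalised to ACTB, GAPDH and POLR2A, with bidirectional fitting versus DMSO.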

Read-out in test [8]: Bcl-2 (BID) gene, BID (gene 637)
Briefly: LTEA_HepaRG_BID: Life Technologies and Expression Analysis (LTEA) Assay for Bcl-2 (BID) gene using HepaRG (AID 2283476). The gist of the method: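 Differentiated HepaRG cells in serum-free induction medium were exposed in duplicate for 48 h to eight half-log concentrations up to 100 uM in 0.5% DMSO. BID mRNA was quantified by qRT-PCR, normalized to ACTB, GAPDH and POLR2A.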

Read-out in a further test: Caspase-3 (Homo sapiens) (UniProt P42574)
Briefly: LTEA_HepaRG_CASP3: Life Technologies and Expression Analysis (LTEA) Assay for cysteine-aspartic acid protease (CASP3) using HepaRG (AID 2283477). In outline: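 HepaRG, 48 h exposure, 8 conc. (top 100 uM, half-log steps, duplicate), 0.5% DMSO vehicle; qRT-PCR of CASP3 transcript, housekeeping-normalised (ACTB/GAPDH/POLR2A); bidirectional curve fit vs DMSO baseline.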

Read-out in test [9]: cysteine-aspartic acid protease (CASP8), CASP8 (gene 841)
Briefly: LTEA_HepaRG_CASP8: Life Technologies and Expression Analysis (LTEA) Assay for cysteine-aspartic acid protease (CASP8) using HepaRG (AID 2283480). The gist of the method:
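HepaRG, 48 h exposure, duplicate wells; 8 conc, half-log from 100 uM, 0.5% DMSO. Serum-free induction medium. CASP8 mRNA by TaqMan qRT-PCR, norm. ACTB/GAPDH/POLR2A; gain/loss fitted vs DMSO.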

Read-out in test [10]: Pro-epidermal growth factor (Homo sapiens) (UniProt P01133)
Briefly: LTEA_HepaRG_EGF: Life Technologies and Expression Analysis (LTEA) Assay for Epidermal growth factor (EGF) using HepaRG (AID 2283489). The gist of the method:
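qRT-PCR readout of EGF transcript after 48 h chemical exposure of HepaRG cells; eight concentrations from 100 uM down in half-log steps, duplicate wells, 0.5% DMSO vehicle. Bidirectional curve fitting against DMSO baseline.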

Read-out in test [11]: Cytochrome P450 (CYP24A1), CYP24A1 (gene 1591)
Briefly: LTEA_HepaRG_CYP24A1: Life Technologies and Expression Analysis (LTEA) Assay for Cytochrome P450 (CYP24A1) using HepaRG (AID 2283478). The gist of the method: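 qRT-PCR read-out: CYP24A1 transcript levels normalized to three housekeeping genes, bidirectional curve fits against 0.5% DMSO baseline. Human HepaRG cells treated 48 h with chemicals at eight concentrations from 100 uM in half-log steps.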

Read-out in test [12]: Cytochrome P450 (CYP1A2), CYP1A2 (gene 1544)
Briefly: LTEA_HepaRG_CYP1A2: Life Technologies and Expression Analysis (LTEA) Assay for Cytochrome P450 (CYP1A2) using HepaRG (AID 2283479). In outline: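 HepaRG, 48 h exposure, top 100 uM, half-log 8-pt, 0.5% DMSO vehicle, duplicates. Readout: TaqMan qRT-PCR of CYP1A2 mRNA, housekeeping-normalized (ACTB/GAPDH/POLR2A). Gain/loss fit relative to DMSO baseline.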

Read-out in test [13]: Cytochrome P450 (CYP2B6), CYP2B6 (gene 1555)
Kind of test: LTEA_HepaRG_CYP2B6: Life Technologies and Expression Analysis (LTEA) Assay for Cytochrome P450 (CYP2B6) using HepaRG (AID 2283481). The gist of the method: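 Read-out is CYP2B6 mRNA by TaqMan qRT-PCR, normalized to three housekeeping genes and fitted bidirectionally against 0.5% DMSO baseline. Human HepaRG cells received test chemicals for 48 h, top concentration 100 uM, half-log dilutions.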

Read-out in a further test: CYP2C8 (gene 1558)
Kind of test: LTEA_HepaRG_CYP2C8: Life Technologies and Expression Analysis (LTEA) Assay for CYP2C8 using HepaRG (AID 2283483). The gist of the method:
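CYP2C8 mRNA induction or loss, by qRT-PCR normalized to ACTB/GAPDH/POLR2A, is read in HepaRG cells after 48 h treatment. Concentrations run from 100 uM down in half-log dilutions, with 0.5% DMSO as vehicle and baseline.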

Read-out in another test: CYP2C9 (gene 1559)
Kind of test: LTEA_HepaRG_CYP2C9: Life Technologies and Expression Analysis (LTEA) Assay for CYP2C9 using HepaRG (AID 2283484). In outline:
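Cells plated 48 h, switched to serum-free induction medium, then treated in duplicate for 48 h at eight concentrations (max 100 uM, 0.5% DMSO). RNA then analysed by qRT-PCR for CYP2C9; curves fitted in both directions relative to DMSO.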

Read-out in the next test: CYP2E1 (gene 1571)
Kind of test: LTEA_HepaRG_CYP2E1: Life Technologies and Expression Analysis (LTEA) Assay for CYP2E1 using HepaRG (AID 2283485). The gist of the method:
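HepaRG cells in serum-free induction medium exposed 48 h to test chemicals, 8 half-log concentrations up to 100 uM in 0.5% DMSO, duplicate. CYP2E1 mRNA by qRT-PCR, normalized to ACTB, GAPDH, POLR2A; bidirectional fit versus DMSO.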

Read-out in a further test: CYP4A11 (gene 1579)
Kind of test: LTEA_HepaRG_CYP4A11: Life Technologies and Expression Analysis (LTEA) Assay for CYP4A11 using HepaRG (AID 2283486). In outline: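 CYP4A11 transcript levels were quantified by TaqMan qRT-PCR after HepaRG human liver cells were treated for 48 hours with test chemicals (top 100 uM, half-log dilutions, 0.5% DMSO). Gain or loss of signal was fitted relative to DMSO.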

Read-out in test [14]: Cytochrome P450 3A4 (Homo sapiens) (UniProt P08684)
Kind of test: LTEA_HepaRG_CYP3A4: Life Technologies and Expression Analysis (LTEA) Assay for CYP3A4 using HepaRG (AID 2283487). The gist of the method: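 Differentiated HepaRG cells in serum-free induction medium exposed in duplicate for 48 h to 8 half-log concentrations up to 100 uM in 0.5% DMSO. CYP3A4 mRNA measured by qRT-PCR normalized to ACTB, GAPDH and POLR2A; bidirectional fit versus DMSO.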

Chain of Caspase-3 (Homo sapiens) (P42574 whole entry, looked up): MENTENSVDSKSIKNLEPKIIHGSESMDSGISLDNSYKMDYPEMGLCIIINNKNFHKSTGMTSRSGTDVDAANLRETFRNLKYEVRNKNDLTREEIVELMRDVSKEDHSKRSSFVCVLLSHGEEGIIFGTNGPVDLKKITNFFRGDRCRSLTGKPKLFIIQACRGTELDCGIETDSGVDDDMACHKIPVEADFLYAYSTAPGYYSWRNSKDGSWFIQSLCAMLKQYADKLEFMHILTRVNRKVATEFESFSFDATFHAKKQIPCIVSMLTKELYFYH
Chain of Apoptosis regulator Bcl-2 (Homo sapiens) (P10415 whole entry, looked up): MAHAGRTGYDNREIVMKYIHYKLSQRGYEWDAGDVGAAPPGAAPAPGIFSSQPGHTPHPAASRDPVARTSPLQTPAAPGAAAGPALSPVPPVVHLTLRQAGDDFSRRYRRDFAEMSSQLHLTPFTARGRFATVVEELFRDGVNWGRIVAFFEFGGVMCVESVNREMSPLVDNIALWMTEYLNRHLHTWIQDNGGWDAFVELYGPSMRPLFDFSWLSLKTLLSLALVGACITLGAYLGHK
Chain of Cytochrome P450 3A4 (Homo sapiens) (P08684 whole entry, looked up): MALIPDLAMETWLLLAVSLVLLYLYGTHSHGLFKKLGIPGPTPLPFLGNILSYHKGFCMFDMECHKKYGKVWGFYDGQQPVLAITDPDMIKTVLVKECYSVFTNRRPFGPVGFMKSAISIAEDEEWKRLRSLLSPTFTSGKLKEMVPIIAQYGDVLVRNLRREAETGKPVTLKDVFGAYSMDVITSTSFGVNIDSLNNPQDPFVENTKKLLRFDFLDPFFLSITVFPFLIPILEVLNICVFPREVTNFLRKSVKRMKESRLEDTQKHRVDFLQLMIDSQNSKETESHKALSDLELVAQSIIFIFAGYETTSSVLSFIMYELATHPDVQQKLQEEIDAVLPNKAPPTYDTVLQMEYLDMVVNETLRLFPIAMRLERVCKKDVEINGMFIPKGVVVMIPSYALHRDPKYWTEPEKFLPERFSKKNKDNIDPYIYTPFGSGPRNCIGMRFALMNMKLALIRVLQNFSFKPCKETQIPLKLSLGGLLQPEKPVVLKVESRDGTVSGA

For the compound `CN(C)CCOC(c1ccccc1)c1ccccc1`, the AC50 in [1] is 81.6 µM (active); in test [5], 73.9 µM (active). In addition, the compound was called inactive (in test [2]; in test [3]; in [4]; with BCL2L11 (gene 10018); in test [6]; in test [7]). Also, the compound was called inactive (in [8]; with Caspase-3 (Homo sapiens); in [9]; in test [10]).
`Cc1[nH]nc2c1N=C(c1ccccc1Cl)c1cc([N+](=O)[O-])ccc1N2`: the compound was classed as inactive (in test [1]; in test [4]; in the test with Caspase-3 (Homo sapiens); in [9]; in test [10]). For the same compound, the AC50 in [2] was 20.1 µM (active); in test [3] it was 1.59 µM (active); in test [5] it was 4.36 µM (active); with BCL2L11 (gene 10018) it was 2.82 µM (active); in test [6], 9.84 µM (active); in test [7], 8.98 µM (active). Moreover, the AC50 was 4.02 µM (active) in test [11]; 11.5 µM (active) in test [12]; 8.93 µM (active) in [13]; 7.45 µM (active) with CYP2C8 (gene 1558); 5.12 µM (active) with CYP2C9 (gene 1559); 10.1 µM (active) with CYP2E1 (gene 1571). For the same compound, the values for the AC50 (in the test with CYP4A11 (gene 1579); in test [14]) were 5.26 µM (active) and 77.6 µM (active), respectively.
As to `OCC(CO)(CBr)CBr`, the call (in test [1]; in [2]; in test [3]; in test [4]; in [5]; with BCL2L11 (gene 10018)) was inactive. Moreover, the call (in test [6]; in [8]; in the test with Caspase-3 (Homo sapiens); in test [11]; in test [12]; in test [9]) was inactive. Moreover, the result (in test [13]; with CYP2C8 (gene 1558); with CYP2C9 (gene 1559); in the test with CYP2E1 (gene 1571); in test [14]; in test [10]) was inactive. In addition, the AC50 in the test with CYP4A11 (gene 1579) was 0.411 µM (active).
For the compound `CCCCC=O`, the compound was called inactive (in test [1]; in test [2]; in [3]; in test [4]; in test [5]; with BCL2L11 (gene 10018)). Further, the compound was called inactive (in [6]; in test [7]; in test [8]; in the test with Caspase-3 (Homo sapiens); in [11]; in [12]). In addition, the compound was classed as inactive (in [9]; in test [13]; with CYP2C8 (gene 1558); in the test with CYP2C9 (gene 1559); in the test with CYP2E1 (gene 1571); with CYP4A11 (gene 1579)). Further, the compound was called inactive in test [14] and in test [10].

One may read the AC50 as the midpoint of the concentration-response curve, whichever way the signal moves.
